hgDAF-12 ag – H. glycines DAF-12 receptor agonists, primary screen, cell-based, luminescence, HEK293, GAL4 fusion, UAS-luciferase. Nuclear hormone receptor DAF-12 (Heterodera glycines), GAL4 fusion. AID 687014, 2013. 370,000 compounds, 1.8% hits. activation, % at 6.8 µM. HEK293 GAL4-hgDAF12 UAS-luciferase reporter, agonist luminescence; normalized to butyrate control;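 active = activation above a cutoff set at the mean of all screened compounds plus 3 SD, cut at about 10% in these data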
DAX1 inh-1 – DAX1 (NR0B1) inhibitors, primary screen, cell-based, HEK293, Gal4-DAX1, luciferase luminescence; Nuclear receptor subfamily 0 group B member 1 (Homo sapiens), P51843; HEK293 Gal4-DAX1 luciferase reporter; inhibition, % at 6.75 µM; 340,000 compounds, 0.99% hits; AID 504766, 2011;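 active = inhibition above the mean over all tested compounds plus 3 SD, cut at about 4.2% in these data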;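 note: inhibition shows as a rise in luminescence from relieved DAX1 repression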
Target sequence (P51843 207-470 limits assumed): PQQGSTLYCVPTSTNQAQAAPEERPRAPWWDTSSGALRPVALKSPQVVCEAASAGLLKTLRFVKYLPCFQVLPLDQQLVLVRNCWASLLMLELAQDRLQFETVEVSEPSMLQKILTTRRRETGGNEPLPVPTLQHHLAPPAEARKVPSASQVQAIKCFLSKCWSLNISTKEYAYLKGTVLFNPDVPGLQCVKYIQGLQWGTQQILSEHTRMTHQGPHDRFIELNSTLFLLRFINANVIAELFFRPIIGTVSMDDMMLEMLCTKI
DAX1 inh-2 – DAX1 (NR0B1) inhibitors on StAR promoter, primary screen, cell-based, luminescence, SF-1 (NR5A1), full-length DAX-1 | 370,000 compounds, 1.1% hits | HEK293T StAR-luciferase reporter, SF-1/DAX-1 repression relief | inhibition, % at 6.8 µM | AID 652010, 2013;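 active = inhibition above the mean over all tested compounds plus 3 SD, cut at about 3.6% in these data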;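 note: higher inhibition means more luminescence from relief of DAX-1 repression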
hcDAF-12 act – H. contortus DAF-12 nuclear receptor activators, primary screen, cell-based, luminescence, HEK293, lit1-tk-luc reporter; HEK293 hcDAF-12 lit1-tk-luc reporter; 0% DMSO, 100% Δ7-dafachronic acid; activation, % at 6.8 µM; 370,000 compounds, 1.4% hits; AID 652067, 2013;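 active = activation above the mean of all tested compounds plus 3 SD, cut at about 5.5% in these data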
ssDAF-12 act – S. stercoralis DAF-12 nuclear receptor activators, primary screen, cell-based, luminescence, HEK293, GRIP1 co-expression, lit1-tk-luc; Nuclear hormone receptor DAF-12 (Strongyloides stercoralis); HEK293 ssDAF-12/GRIP1 lit1-tk-luc reporter; % of 3 µM dafachronic acid response; activation, % at 6.8 µM; 370,000 compounds, 1% hits;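 active = activation above the mean over all tested compounds plus 3 SD, cut at about 0.9% in these data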
LXRb hcDAF ctr – LXR agonists, Gal4 luciferase reporter, confirmation, counter-screen for hcDAF-12 agonist project, cell-based, luminescence, HEK293, H. contortus campaign. shares compounds with hcDAF-12 act. HEK293 Gal4-LXR tk-luc reporter, 24 h; normalized: DMSO 0%, positive control 100%. activation, % at 6.8 µM. 3,400 tested, under 10 active;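 active = mean percent activation of the reporter above a cutoff set as the average over tested compounds plus their standard deviation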
hcDAF12 conf – H. contortus DAF-12 receptor agonists, confirmation, cell-based, luminescence, HEK293, lit1-tk-luc, triplicate; shares compounds with hcDAF-12 act; HEK293 hcDAF-12 lit1-tk-luc reporter; % of Δ7-dafachronic acid response; activation, % at 6.8 µM; 3,400 compounds, 61% hits;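 active = mean activation across triplicate tests above the threshold derived from the earlier primary screen, cut at about 5.5% in these data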
Each line names hits and unclear results; the compound was inactive in the other large screens (follow-up assays come after a bar, where shown). The list is not random: actives were taken first. Their share in the collection is about 4.1%.

CCOC(=O)N1CCN(S(=O)(=O)c2ccc(C(=O)N(CCN(C)C)c3nc4ccc(Cl)cc4s3)cc2)CC1	none
CCOC(=O)CC[C@H]1CC[C@]2(CCCN(S(=O)(=O)c3ccccc3)C2)O1	none (no result: DAX1 inh-1)
Cc1ccc(OCC(C)CN2CCC(C(O)(c3ccccc3)c3ccccc3)CC2)cc1 (stereo not drawn)	none (no result: DAX1 inh-1)
COC(=O)c1c[nH]n2c(=O)c(Cl)c(C)nc12	hcDAF-12 act 8.7 | LXRb hcDAF ctr inactive | hcDAF12 conf inactive
COc1ccccc1C(=O)N/N=C(\C)CC(=O)Nc1ccccn1	hcDAF-12 act 7.3 | LXRb hcDAF ctr inactive | hcDAF12 conf 6.0
C/C(C/C(C)=C1/SC(=S)NC1=O)=C1\SC(=S)NC1=O	hcDAF-12 act 6.8 | LXRb hcDAF ctr inactive | hcDAF12 conf inactive
CSc1nc(-c2ccc(C)cc2)nc(N)c1C#N	hcDAF-12 act 8.5, ssDAF-12 act 2.2 | LXRb hcDAF ctr inactive | hcDAF12 conf 7.8
COc1cccc2c1OC1(N3CCOCC3)CCCCC1C2C[N+](=O)[O-] (stereo not drawn)	none
COc1cc(OC)cc(-c2nc(-c3cccs3)no2)c1	none
Cc1ccc(C(=O)Nc2ncc(Cc3ccccc3)s2)o1	DAX1 inh-2 3.8, hcDAF-12 act 12 | LXRb hcDAF ctr inactive | hcDAF12 conf 8.4
CCOC(=O)C1=NN(c2ccccc2)C2=NC(C)=C(C(=O)OC)C(c3ccc(C)cc3)N12 (stereo not drawn)	hcDAF-12 act 8.3 | LXRb hcDAF ctr inactive | hcDAF12 conf inactive
C=CCOC/C=C/C#CCN(Cc1ccc(OC)cc1OC)C(=O)Nc1ccccc1	none (no result: DAX1 inh-1)
COc1ccc(CN(CCN2CCOCC2)C(=O)c2ccc(F)cc2F)cc1OC	none (no result: DAX1 inh-1)
COc1ccc(Cl)cc1NC(=O)c1[nH]nc(OC)c1[N+](=O)[O-]	hcDAF-12 act 6.7 | LXRb hcDAF ctr inactive | hcDAF12 conf inactive
CCCCN1C(=O)C(O)=C(C(C)=O)C1c1ccccc1 (stereo not drawn)	none (no result: hgDAF-12 ag, DAX1 inh-2, hcDAF-12 act, ssDAF-12 act)
Cc1ccn2cc(-c3ccc(O)c(O)c3)nc2c1	hcDAF-12 act 7.0 | LXRb hcDAF ctr inactive | hcDAF12 conf 7.5
COc1ccccc1Cc1c(C(C)(C)C)nc2ccc(C)cn12	hcDAF-12 act 6.6 (no result: DAX1 inh-1) | LXRb hcDAF ctr inactive | hcDAF12 conf inactive
Cc1ccc2nc(-c3ccc(NC(=O)COC(=O)c4ccc([N+](=O)[O-])o4)cc3)sc2c1	hgDAF-12 ag 23, DAX1 inh-2 4.0, hcDAF-12 act 7.4, ssDAF-12 act 1.3 | LXRb hcDAF ctr inactive | hcDAF12 conf 8.8
O=C(c1ccccc1)N1CC[C@H]2[C@H](CCCN2Cc2cc(F)cc(F)c2)C1	none (no result: DAX1 inh-1)
Cc1[nH]n(C(N)=S)c(=O)c1N=Nc1ccc2ccccc2c1	hgDAF-12 ag 13, hcDAF-12 act 15, ssDAF-12 act 1.3 | LXRb hcDAF ctr inactive | hcDAF12 conf 9.0
CCN(C[C@H]1N[C@@](CC)(C(=O)OC)[C@H]2C(=O)N(Cc3ccccc3)C(=O)[C@@H]12)S(=O)(=O)c1ccc(F)cc1	none
CN(c1ccccc1)S(=O)(=O)c1ccc(C(=O)Nc2nnc(C3CC3)o2)cc1	hcDAF-12 act 7.2 | LXRb hcDAF ctr inactive | hcDAF12 conf inactive
Nc1nc2ccc(C(=O)Nc3ccccc3)cc2s1	hgDAF-12 ag 11, hcDAF-12 act 11, ssDAF-12 act 1.9 | LXRb hcDAF ctr inactive | hcDAF12 conf 7.7
S=C(NCCN1CCOCC1)Nc1ccc(Br)cc1	hcDAF-12 act 6.9 | LXRb hcDAF ctr inactive | hcDAF12 conf inactive
O=C1CC(c2cccs2)Sc2nc3ccccc3n21 (stereo not drawn)	hcDAF-12 act 7.5, ssDAF-12 act 1.6 | LXRb hcDAF ctr inactive | hcDAF12 conf 7.4
O=C(CC(=O)c1ccncc1)c1ccccc1	none
O=C(c1ccccc1)N1N=C(c2cccs2)CC1c1ccccc1O (stereo not drawn)	none
O=C(O)c1cccc(COc2cccc3ccccc23)c1	hgDAF-12 ag 13, hcDAF-12 act 9.1, ssDAF-12 act 1.3 | LXRb hcDAF ctr inactive | hcDAF12 conf 9.4
O=Cc1ccc(-n2cc(C=O)c3ccccc32)cc1	none
COC(CNC(=O)[C@H](Cc1ccccc1)NC(C)(C)C(=O)NC1CCCCC1)OC	none (no result: DAX1 inh-1, DAX1 inh-2)
CCOC(=O)c1ccc(/C=C2/C=C(c3ccccc3)N(c3ccc(Cl)c(C(=O)O)c3)C2=O)cc1	hcDAF-12 act 8.4 | LXRb hcDAF ctr inactive | hcDAF12 conf inactive
C=CCn1c(SCC(=O)Nc2ccc(CCCC)cc2)nnc1-c1ccc(Cl)cc1	none (no result: DAX1 inh-1)
Oc1cccc2ccc(/C=C/c3ccccc3Cl)nc12	hcDAF-12 act 7.1 | LXRb hcDAF ctr inactive | hcDAF12 conf 6.5
Cc1ccc(-c2cc(-c3ccccc3)no2)cc1	hgDAF-12 ag 14, DAX1 inh-2 3.7, hcDAF-12 act 14, ssDAF-12 act 1.8 | LXRb hcDAF ctr inactive | hcDAF12 conf 14
O=C1c2ccccc2C(=O)N1CC(O)COc1cccc2ccccc12 (stereo not drawn)	none (no result: DAX1 inh-1)
C=CCNC(=O)N1CCC(c2nc3ccc(Cl)cc3[nH]2)CC1	none (no result: DAX1 inh-1)
O=C(NNc1ccccc1Br)C(=O)n1ccc2ccccc21	hcDAF-12 act 7.6 | LXRb hcDAF ctr inactive | hcDAF12 conf inactive
Cc1ccc(C(=O)N/C(N)=N/c2nc3ccccc3o2)cc1	none
CC(=O)/C(=N\Nc1ccccc1)Sc1nncn1C	hcDAF-12 act 8.4 | LXRb hcDAF ctr inactive | hcDAF12 conf inactive
COC(=O)c1cc(-c2ccc(C(C)(C)C)cc2)c(=O)n2c1CCC2	hcDAF-12 act 7.1 (no result: DAX1 inh-1) | LXRb hcDAF ctr inactive | hcDAF12 conf inactive
O=c1c2cc3cccnc3nc2ncn1CCc1c[nH]c2ccccc12	none (no result: DAX1 inh-1)
CCCC1CCC2(CC1)CCC2OC(=S)Nc1ccc(I)cc1 (stereo not drawn)	none (no result: DAX1 inh-1, DAX1 inh-2)

Compound activity deposited in PubChem by The Scripps Research Institute Molecular Screening Center.
